Hits are enriched below; roughly 1.2% of the tested compounds scored in any of these assays.
RGS8-Gao reg: regulators of human RGS8-Galphao interaction; P09471; multiplexed bead flow cytometry, RGS8-Galphao binding; actives lie on both sides; response (percent of control binding), % at 10 µM; actives 0.34% (n = 220,000); AID 1423; in the data active = response below about 60% or above about 140%; inactive = in between;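 note: Galphao activated as the GDP aluminium fluoride complex binding bead-coupled RGS8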
Target sequence (P09471 whole entry, looked up): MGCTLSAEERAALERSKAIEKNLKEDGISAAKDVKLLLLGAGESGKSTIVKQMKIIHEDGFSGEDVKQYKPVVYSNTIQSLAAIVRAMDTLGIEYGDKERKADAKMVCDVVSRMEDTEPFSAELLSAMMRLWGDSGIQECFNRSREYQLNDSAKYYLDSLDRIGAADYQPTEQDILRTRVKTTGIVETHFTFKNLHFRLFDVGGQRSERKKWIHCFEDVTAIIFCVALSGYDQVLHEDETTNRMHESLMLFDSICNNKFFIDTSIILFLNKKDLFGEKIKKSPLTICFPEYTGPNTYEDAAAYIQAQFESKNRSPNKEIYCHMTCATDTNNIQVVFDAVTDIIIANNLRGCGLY
RGS4-Gao reg: human RGS4-Galphao interaction regulation. P09471. actives 0.33% (n = 220,000). Multiplexed bead flow cytometry, RGS4-Galphao binding; actives lie on both sides. binding response (% of control), % at 10 µM; in the data active = binding response below about 49% or above about 150%; inactive = in between;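 note: fluorescent Galphao activated with aluminum fluoride binding bead-coupled RGS4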
RGS16-Gao HTS: RGS16-Galphao interaction regulator (human) | binding response (% of control), % at 10 µM | actives 0.38% (n = 220,000) | bead-based flow cytometry RGS16-Galphao binding, fluorescence; actives lie on both sides | AID 1441 | O15492+P09471;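 note: Galphao activated by GDP with aluminum fluoride before binding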
Target sequence (O15492 whole entry, looked up): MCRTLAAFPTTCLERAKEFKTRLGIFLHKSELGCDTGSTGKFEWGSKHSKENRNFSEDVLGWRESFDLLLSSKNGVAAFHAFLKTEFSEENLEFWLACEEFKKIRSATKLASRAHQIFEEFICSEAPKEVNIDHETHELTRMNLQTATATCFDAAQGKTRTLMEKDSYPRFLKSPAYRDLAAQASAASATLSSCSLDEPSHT
Target sequence (P09471 whole entry, looked up): as the sequence (P09471 whole entry, looked up) above
RGS7-Gao reg: modulates binding of RGS7 to human Galphao. P09471. Multiplexed bead flow cytometry; actives lie on both sides. binding response (% of control), % at 10 µM. actives 0.35% (n = 220,000). AID 1439; in the data active = binding response below about 49% or above about 150%; inconclusive = no clear call, values can overlap the other calls; inactive = in between;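 note: fluorescent Galphao held in activated GDP-AlF4 state binding bead-coupled RGS7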
GSH fluor: GSH bead compound fluorescence profile. actives 0.25% (n = 190,000). GSH beads flow cytometry, compound fluorescence 488/530 nm; hits give high values. fluorescence (KMESF) at 10 µM; in the data active = fluorescence above about 89;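 note: glutathione beads carrying GST-tagged Bcl family fusion proteins plus one bare bead set; values are compound well signal with DMSO vehicle wells as background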
Avidin bead fluor: avidin bead compound fluorescence profile. Avidin beads, compound fluorescence 488/530 nm, flow cytometry; hits give high values. fluorescence (KMESF) at 10 µM. actives 0.38% (n = 220,000); in the data active = fluorescence above about 47
RGS4-Gao HTS: modulates binding between human RGS4 and Galphao | RGS4–Galpha-o binding response, % at 10 µM | AID 1504 | multiplexed bead flow cytometry, RGS–Galpha-o binding | actives 99% (n = 1,600) | shares compounds with RGS16-Gao HTS;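 note: fluorescently labeled Galpha-o bound to GDP with aluminium fluoride binding biotinylated RGS beads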
Biotin-avidin: biotin-avidin bead binding disruption counter-screen | 1,700 tested, under 10 active | inhibition, % at 10 µM | AID 1783 | streptavidin beads, fluorescein-biotin binding, flow cytometry | shares compounds with RGS16-Gao HTS;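 active = inhibition above 50%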;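 note: median green fluorescence of gated singlet beads compared with DMSO control wells; 0% = DMSO wells and 100% = complete loss of bead fluorescence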
RGS8-Gao confirm: confirmation of regulators of human RGS8-Galphao interaction. shares compounds with RGS16-Gao HTS. bead-based flow cytometry RGS8-Galphao binding, fluorescence; actives lie on both sides. binding response (% of control), % at 10 µM. actives 3% (n = 1,700). AID 1836; in the data active = binding response below about 72% or above about 130%; inactive = in between;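 note: Galphao activated as GDP AlF4 complex before binding bead RGS8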
RGS7-Gao single: confirmation of regulators of human RGS7-Galphao interaction; shares compounds with RGS16-Gao HTS; bead-based flow cytometry RGS7-Galphao binding; actives lie on both sides; response (percent of control binding), % at 10 µM; actives 7.8% (n = 1,700); in the data active = response below about 75% or above about 130%; inactive = in between;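 note: fluorescent Galphao activated with GDP and aluminum fluoride binding bead-coupled RGS7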
RGS16-Gao single: RGS16-Galphao interaction regulation, single point confirmation. bead-based flow cytometry, RGS16-Galphao binding; actives lie on both sides. actives 4% (n = 1,700). response (% of control binding), % at 10 µM. shares compounds with RGS16-Gao HTS; in the data active = response below about 74% or above about 130%; inactive = in between;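 note: Galphao activated as the GDP aluminium fluoride complex binding bead-coupled RGS16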
RGS4-Gao single: RGS4-Galphao interaction regulation, single point confirmation; shares compounds with RGS16-Gao HTS; RGS4-Galphao binding, multiplexed bead flow cytometry; actives lie on both sides; binding response (% of control), % at 10 µM; actives 4% (n = 1,700); AID 1840; in the data active = binding response below about 74% or above about 130%; inactive = in between
RGS19-Gao single: confirmation of regulators of human RGS19-Galphao interaction | response (percent of control binding), % at 10 µM | shares compounds with RGS16-Gao HTS | actives 5% (n = 1,700) | bead-based flow cytometry RGS19-Galphao binding; actives lie on both sides | AID 1841; in the data active = response below about 50% or above about 160%; inactive = in between;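 note: 100% = no compound control and 0% = blank background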
* marks the source's active call; other numbers are inactive results; i = inactive; u = inconclusive; x = no result given; [ ] = another dose, or the depositor's remark. Unless noted, the rule behind the calls is not given here.

SMILES	RGS8-Gao reg	RGS4-Gao reg	RGS16-Gao HTS	RGS7-Gao reg	GSH fluor	Avidin bead fluor	Biotin-avidin	RGS8-Gao confirm	RGS7-Gao single	RGS16-Gao single	RGS4-Gao single	RGS19-Gao single	others
CCOc1ccc(-c2csc(NNC3=NCCCCC3)n2)cc1	101	102	101	103	21	9	x	x	x	x	x	x
Cn1c(-c2cccs2)[n+](C)c2ccccc21	104	102	107	104	12	11	x	x	x	x	x	x
Cc1nc2ccc(NC(=O)N(C(C)C)C(C)C)cc2s1	108	98	124	169*[activator]	12	82*	1	102	102	101	99	104	RGS4-Gao HTS=98*
O=S(=O)(Nc1nc(-c2sccc2Cl)cs1)c1cc(Cl)ccc1Cl	102	101	101	99	36	12	x	x	x	x	x	x
NC(=O)[C@@H]1CCNc2c(I)cc([N+](=O)[O-])cc2C(=O)N[C@@H](CCC(=O)O)C(=O)N[C@@H](CO)C(=O)N1	134	108	404*[activator]	99	25	10	x	x	x	x	x	x	RGS4-Gao HTS=108*
CC(=O)c1ccc(OCCn2cnc3ccccc32)cc1	120	112	192*[activator]	109	10	18	-1	100	101	102	101	109	RGS4-Gao HTS=112*
COc1ccccc1NC(=O)c1ccc(NC(=O)CN(C)Cc2ccccc2F)cc1	99	100	98	u	16	10	x	x	x	x	x	x
COc1c(C)cc(C(=O)C2CCCN(C(=O)CCc3scnc3C)C2)cc1C (stereo unspecified)	97	100	105	101	14	2	x	x	x	x	x	x
O=C(/C=C/c1ccc2c(c1)OCO2)Nc1nc2ccc(F)cc2s1	100	99	99	u	x	10	x	x	x	x	x	x
O=C(NCc1ccccc1)c1ccc(S(=O)(=O)N2CCCc3ccccc32)cc1	100	99	99	98	14	38	x	x	x	x	x	x
O=C(NCc1ccco1)C(=O)c1cn(CC(=O)N2CCCCC2)c2ccccc12	100	96	104	96	9	13	x	x	x	x	x	x
CCc1cccc(NC(=O)Cn2c3[n+](c4ccc(C(F)(F)F)cc42)CCCCC3)c1	147*[activator]	128	238*[activator]	126	9	4	-1	106	108	105	108	113	RGS4-Gao HTS=128*
CCN(CC)C(=O)C[n+]1cccc(/C=N/O)c1	103	101	112	97	8	4	x	x	x	x	x	x
O=C(/C=C/c1ccc(Br)o1)OCc1ccccc1	x	x	x	x	31	x	2	103	107	110	105	102
CCN(CC)S(=O)(=O)c1cc(C(=O)Nc2nncs2)c(Cl)cc1Cl	77	105	57	x	14	x	0	97	96	91	94	91
O=C(c1nn2c(C(F)(F)F)cc(-c3ccco3)nc2c1Br)N1CCCc2ccccc21	x	x	x	x	15	x	2	105	107	107	108	90
COc1ccc(N/C=C/C(=O)c2ccc(Cl)cc2)cc1	60*	128	61	125	10	11	-1	99	102	104	102	100	RGS4-Gao HTS=128*
CC(C)(C)NC(=O)NC(=O)COC(=O)c1cccc(F)c1	94	90	88	94	24	4	x	x	x	x	x	x
COc1ccc(C(=O)Nc2ccc(S(=O)(=O)N3CCOCC3)cc2)cc1OC	101	102	102	100	35	12	x	x	x	x	x	x
Cc1csc(NC(=O)C2C3C=CC(C3)C2C(=O)O)n1 (stereo unspecified)	10*	-23*	-20*	-9.1*	32	-4	-1	99	103	100	100	112
CCOc1ccc(N=Nc2c(N)[nH][nH]c2=O)cc1	101	94	99	98	5	0	x	x	x	x	x	x
CSCC[C@H](NC(=O)Nc1ccc(OC(F)(F)F)cc1)C(=O)O	55*	61	48	u	x	5	0	102	99	98	102	97	RGS4-Gao HTS=61*
CCc1ccc(-c2ccc(SCC(=O)NCC3CCCO3)nn2)cc1 (stereo unspecified)	100	102	102	108	13	11	x	x	x	x	x	x
Cc1ccc(Nc2ncnc(N)n2)cc1C	101	100	102	97	10	10	x	x	x	x	x	x
Cn1cc(Br)c(-c2cccc(NC(=O)CCCC(=O)O)c2)n1	98	104	103	u	x	9	x	x	x	x	x	x
SMILES	RGS8-Gao reg	RGS4-Gao reg	RGS16-Gao HTS	RGS7-Gao reg	GSH fluor	Avidin bead fluor	Biotin-avidin	RGS8-Gao confirm	RGS7-Gao single	RGS16-Gao single	RGS4-Gao single	RGS19-Gao single	others
CC(C(=O)NC1CCCCC1)N1CCN(C)CC1 (stereo unspecified)	101	101	97	u	x	x	x	x	x	x	x	x
COc1c(Cl)cc(Cl)cc1/C=C/C(=O)c1ccc(NC(=O)c2cccs2)cc1	22*	25*	9.2*	16*	10	-1	2	100	100	101	100	103
Cc1ccc(-n2nc3c(SCCN4CCOCC4)nnc(C)c3c2C)cc1	99	97	100	100	17	18	x	x	x	x	x	x
Cc1cc(C)c2c(=O)n(CC(=O)Nc3cccc(F)c3)sc2n1	71	83	17*	u	x	2	0	67*	98	17*	85	24*	RGS4-Gao HTS=83*
Cc1ccc(C(=O)N/N=C/C=C/c2ccccc2)o1	98	113	116	230*[activator]	20	36	0	98	97	96	95	106	RGS4-Gao HTS=113*
O=C(CN1CCN(c2ncc(C(F)(F)F)cc2Cl)CC1)NC(=O)NCc1ccccc1	102	102	107	103	11	21	x	x	x	x	x	x
